TRHR enhancer – allosteric enhancers of human TRH receptor | P34981 | TRHR cells, fluo-8 calcium fluorescence, EC20 TRH enhancement | enhancement, % at 2 µM | 360,000 tested, 0.66% active; in the data active = enhancement above about 30%; also: 0% is about no effect
Target sequence (P34981 whole entry, looked up): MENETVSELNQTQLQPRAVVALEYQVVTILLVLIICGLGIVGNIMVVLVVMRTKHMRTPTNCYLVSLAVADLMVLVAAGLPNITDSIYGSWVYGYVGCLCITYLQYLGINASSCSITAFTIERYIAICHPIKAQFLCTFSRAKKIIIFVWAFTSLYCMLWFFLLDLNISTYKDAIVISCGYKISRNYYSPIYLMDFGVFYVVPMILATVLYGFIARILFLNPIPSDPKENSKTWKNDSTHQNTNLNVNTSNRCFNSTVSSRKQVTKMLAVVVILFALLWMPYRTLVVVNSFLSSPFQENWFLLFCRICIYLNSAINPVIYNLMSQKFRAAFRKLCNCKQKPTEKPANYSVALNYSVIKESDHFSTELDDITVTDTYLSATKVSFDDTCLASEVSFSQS
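Enhancer read-out: after compound pinning and an initial kinetic agonist-mode read, an EC20 of TRH (10 nM final) was injected and fluo-8 calcium signal (Ex 480/Em 530) followed at 1 s/cycle for 100 cycles in TRHR-expressing cells.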
TRPML1 inh – human mucolipin-1 channel inhibition; 390,000 tested, 0.02% active; activity change, negative = inhibition, % (no concentration beside the values); AID 624415; Q9GZU1; TRPML1-inducible cells, Ca2+ dye fluorescence, FDSS; active compounds read low; inhibition of EC80 agonist-evoked calcium signal; in the data active = activity change below about -50%; inconclusive = between about -30% and that limit;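 also: stimulus is agonist 54-4 at its EC80 concentration; % is scaled to controls: 0 for no effect and ±100 for the full control effect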
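Calcium fluorescence in TRPML1-DL cells induced overnight with Tet: a 110 s read after compound pin addition, then a 110 s antagonist read after challenge with 54-4 at 4 uM final (EC80).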
TRHR ag – TRH receptor (human) agonism. P34981. TRHR cells, calcium flux fluo-8, FDSS agonist mode. activation, % at 2 µM. 360,000 tested, 0.18% active; in the data active = activation above about 30%; also: 0% is about no effect
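TRHR-expressing cells, plated overnight in medium with 10% serum, were loaded with fluo-8 calcium dye at room temperature. After a 10 s baseline, library compound was pin-added and calcium release was recorded kinetically (ex 480/em 530) as agonist response.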
PTAP TSG101 blk – blocks PTAP/TSG101 interaction to inhibit HIV-1 budding. Q99816. Fluorescence polarization, FITC-PTAP peptide / Tsg101 binding. AID 493005. 340,000 tested, under 10 active. Potency, µM (top dose mostly 115 µM), inactives show at the top dose activity change, negative = inhibition, most hits filed as inhibitors; active = well fitted inhibition curve with a large enough effect in the main read-out, with a control signal flat, not every such curve was filed as active; inconclusive = small, poorly fitted or top-dose-only effect, or effect the other way, or a change in a side signal; inactive = no such curve, though single readings can be large or run the other way; also: potency is read from the fitted curve at half-maximal effect; % of control where 0% means no effect
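Steps: Tsg101 binding domain dispensed (10 uM final), compounds pinned in DMSO, FITC-labeled PTAP-motif peptide added (50 nM final); after 20 min binding at room temperature, polarization measured.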
TRPML1 ag – activates the human TRPML1 channel. Q9GZU1. TRPML1-expressing cells, Ca2+ dye fluorescence, FDSS. activation, % (test concentration not listed). 410,000 tested, 0.12% active. AID 624414; in the data active = activation above about 50%; inconclusive = mostly about 30% to 49%; also: 0% is about no effect
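Calcium fluorescence on an FDSS kinetic reader gave the read-out. Tet-induced TRPML1-DL cells were plated overnight, dye-loaded (Ca8 with quencher, 45-90 min, room temperature, dark), then read 110 s after compound addition, and again 110 s after 4uM final 54-4 (EC80).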
* marks the source's active call; other numbers are inactive results; ? = inconclusive; · = not tested or not shown. This is a sample that favours compounds with a hit; in the whole collection about 0.81% have one here.

SMILES	TRHR enhancer	TRPML1 inh	TRHR ag	PTAP TSG101 blk	TRPML1 ag
COc1cccc(Cn2ncc3c4sc(C)cc4n(C)c3c2=O)c1	-2.1	·	-2.0	·	·
C=C(CC[C@]12OC(C(=O)O)C(O)(C(=O)O)C(C(=O)O)(O1)C(OC(=O)/C=C/[C@@H](C)C[C@@H](C)CC)C2O)[C@@H](OC(C)=O)[C@H](C)Cc1ccccc1 (some centres not stated)	·	·	·	·	-0.5
CC(C)CNC(=O)COC(=O)c1cc(S(=O)(=O)N2CCCCC2)ccc1N1CCOCC1	32.4*	21.9	-0.2	-9.8%	-0.7
O=C(C[n+]1ccccc1Cl)c1ccc(Br)cc1	·	·	·	·	-0.2
COc1ccc(N2CCN(C(c3cccc(OC)c3OC)c3nnnn3C3CCCC3)CC2)cc1 (configuration not stated)	10.4	-11.3	0.0	0.6%	19.9
CCOc1ccccc1NC(=O)c1cc2ccc3cccnc3c2[nH]1	32.1*	59.7	-1.1	·	5.2
O=C1CCC[C@@H]2[C@@H](Cc3ccccc3)[C@@H](Nc3ccccc3)C[C@@H]3CCN1[C@@H]32	·	·	·	·	-0.8
Cc1ccc(NC(=O)Cn2cc(S(=O)(=O)N3CCCC3)c(S(=O)(=O)N3CCCC3)c2)cc1F	32.0*	32.8	1.3	·	1.5
O=C(C[n+]1csc2ccccc21)c1cccc([N+](=O)[O-])c1	·	·	·	·	-0.7
Cc1c(Cl)cccc1-n1c(SCC(=O)NCc2ccccc2)nc2n[nH]c(C)c2c1=N	42.2*	20.9	-0.7	·	1.9
CCCCN1C(=O)C(CC(=O)NCc2cccs2)CC(C(=O)N(C)C)=C1C (configuration not stated)	·	-53.4*	·	·	0.2
COc1ccc(OCc2nc(C#N)c(NCc3ccccc3Cl)o2)cc1	40.9*	7.7	-0.9	·	1.9
CCCCC(O)C(=O)Nc1cc(C(F)(F)F)ccc1Cl (configuration not stated)	1.0	·	-2.7	·	·
COc1ccccc1C1CN=NC12CCCc1ccccc1C2=O (configuration not stated)	-3.9	26.1	-1.0	-8.6%	2.9
COc1ccc(OC)c(NS(=O)(=O)c2ccc(N3CCCC3=O)cc2)c1	33.9*	-10.8	-0.5	0.6%	0.3
O=C1[C@H](Cc2ccccc2)NC/C=C\C[C@H](c2ccco2)N1Cc1ccccc1	·	·	·	·	1.5
CN(C)c1ccc(/C=C2\C(=N)N3C(=NC2=O)Sc2cc(S(C)(=O)=O)ccc23)cc1	1.9	·	33.9*	·	·
O=[N+]([O-])c1ccc(N/N=C/c2c[nH]c3ccccc23)cc1	-2.6	-9.3	32.4*	5.5%	?
CC1(C)Cc2c(C#N)c(N3CCN(C(=O)c4ccccc4)CC3)nc(-c3ccco3)c2CS1	32.8*	19.9	-0.9	-4.4%	2.5
CC(=O)N1c2ccc(S(=O)(=O)NCCC(=O)NC3CCCCCC3)cc2CC1C (configuration not stated)	3.2	-18.0	1.3	-2.2%	1.4
CNC[C@H](O)c1ccc(O)c(O)c1	-4.0	3.3	-1.1	-4.4%	-0.8
CC(=O)Nc1ccc(NC(=O)c2cc([N+](=O)[O-])cc([N+](=O)[O-])c2)cc1	38.4*	2.1	0.5	-1.1%	0.0
CN(C)c1ccc(/C=C2\Cc3ccccc3C2=O)cc1	·	·	·	·	25.4
NC(=O)CC(c1ccccc1)c1ccc2c(c1)OCO2 (configuration not stated)	33.1*	14.1	0.0	-0.2%	-1.1
Cc1cc(C)nc(N2CCCC(C(=O)NCc3cccs3)C2)n1 (configuration not stated)	30.3*	25.9	-1.0	-10.9%	2.5
SMILES	TRHR enhancer	TRPML1 inh	TRHR ag	PTAP TSG101 blk	TRPML1 ag
O=c1oc2c(O)cccc2cc1-c1nc2ccccc2[nH]1	47.9*	-0.8	198.6*	?	-0.6
Cc1ccc[n+](CC(=O)Nc2c(Cl)cc(Cl)cc2Cl)c1	0.3	-9.8	-0.6	-1.1%	-0.4
COc1ccc(-n2[nH]c(C)cc2=O)cc1	32.6*	-14.3	0.2	-3.4%	-1.2
Cc1ccc(C(=O)C(C)[n+]2cccc(C(N)=O)c2)cc1 (configuration not stated)	6.7	17.5	0.3	-1.2%	2.1
CC(=O)c1c(C)[nH]c(C(=O)NCc2ccccc2Cl)c1C	34.0*	-10.1	-0.4	-1.2%	-0.1
CCN(CC)c1cc(C)c(/C=C/c2ccnc3ccccc23)cc1C	·	·	·	·	19.0
CCSc1nnc(NC(=O)C(C)Sc2nc3ccccc3[nH]2)s1 (configuration not stated)	36.2*	-3.9	0.3	-3.2%	1.8
O=S(=O)(c1ccc(C(F)(F)F)cc1)N1CCN(S(=O)(=O)c2ccc3c(c2)OCCO3)CC1	-0.6	·	-0.2	·	·
CN1/C(=C/C=C(/C#N)C(N)=O)C(C)(C)c2ccccc21	·	14.7	·	5.9%	4.6
CCCCC(C(=O)N/N=C/c1ccccn1)C(=O)N/N=C/c1ccccn1	35.0*	4.5	0.2	-2.2%	-0.4
Cc1nn(C)cc1C(C)Nc1nc2nonc2nc1N1CCCCC1 (configuration not stated)	32.6*	7.0	-0.7	-2.2%	-0.1
CCC(=O)c1c[nH]c(C(=O)NCc2cccs2)c1	1.0	-7.7	0.4	-0.9%	-0.1
COc1cc2c(NC3CCN(C)CC3)nc(N3CCCCC3)nc2cc1OCCCN(C)C	·	·	·	·	-0.2
O=C(CN1CCN(S(=O)(=O)c2ccc(Cl)cc2)CC1)Nc1ccc2c(c1)CCC2	-0.6	-1.3	0.1	-3.0%	1.4
CCCC(=O)c1c[nH]c(C(=O)N2CCOCC2)c1	36.4*	52.6	0.8	-0.5%	0.6
Cc1cc(C(=O)O)cc(Br)c1N	-0.5	-5.2	0.1	-1.1%	-0.9
Cc1ccccc1-n1cnnc1SCC(=O)N1CCN(c2ccccc2)CC1	-0.6	11.9	-0.1	-0.7%	0.3
Cc1ccsc1C(=O)NNC(=O)Nc1ccc(Cl)c(Cl)c1	39.1*	-5.1	0.0	0.2%	-0.7
COc1ccc(Nc2c3c(nc4ccc(NC(=O)c5ccc(F)cc5)cc24)CCCC3)cc1OC	42.5*	0.7	-1.5	·	-0.9
COC(=O)c1ccc(C(=O)NC2CCCc3c2cnn3-c2ccc(C)c(C)c2)cc1 (configuration not stated)	35.4*	-1.5	0.0	-5.7%	0.0
CN1/C(=C\C=C(/C#N)C(=O)Nc2ccccc2F)C(C)(C)c2ccccc21	19.2	-1.0	114.4*	?	?
CCOc1ccc(C(=O)c2cn(Cc3ccccc3)c3c(F)cc(F)cc3c2=O)cc1	33.5*	42.0	-0.6	·	3.0
Cc1sc2ccccc2[n+]1CCCC[n+]1c(C)sc2ccccc21	·	·	·	·	-0.5
O=S(=O)(c1ccc2c(c1)OCCO2)N1CCN(S(=O)(=O)c2ccc(Cl)cc2F)CC1	0.1	·	-0.2	·	·
